# Test results reported in PubChem BioAssay (Tox21).
# A number with no mark means an inactive call. A call without a number means that no potency is given here. Calls of active or inactive are those of the source. Calls come from the whole dose curve.
# Test: G protein-coupled receptor (GPCR) small molecule agonists, calcium flux assay: HEK293 wild type cell line counter screen (AID 1920065)
# Details: HEK293 WT calcium flux, fluorescence, agonist mode; series mostly up to 57.6 µM; activation: at the top concentration
# Text: U.S. Tox21 Program National Center for Advancing Translational Sciences [NCATS] Division of Preclinical Innovation [DPI] U.S. Environmental Protection Agency [EPA] National Institutes of Environmental Health Sciences [NIEHS] National Toxicology Program [NTP] U.S. Food and Drug Administration [FDA] Assay overview: The increased intracellular calcium release that occurred upon G protein-coupled receptor (GPCR) activation led to the frequent use of calcium flux assays to detect GPCR activation. For the purpose of studying and screening compounds that may activate GPCR, receptor-overexpressing models were typically generated using Hek293 wild-type (WT) cells. In order to eliminate the compounds that may have induced calcium release for non-specific activation, a counter-assay utilizing calcium flux on Hek293 WT cells was performed. The data were formulated in order to serve as a control for any calcium flux detection utilizing Hek293 cells with either GPCR overexpression or gene modification. The procurement of Hek293 WT cells from ATCC. Fluorescence intensity can be utilized to determine the activation of the compound in a calcium flux assay. As a counter control, this cell line was utilized to screen the Tox21 10K compound library.
# Assay Protocol Summary: Hek293 cells were dispensed at 1500cells/4uL/well in 1536-well black wall/clear bottom plates using a multidrop dispenser. After the assay plates were incubated at a 37 C/5% CO2 incubator for 18 hours, 4 uL of Calcium Dye Solution was added to each well. The plates were incubated at 37 C for 1 hour. For agonist mode, 23 nL of compounds dissolved in DMSO, positive control (ATP) or DMSO only was transferred to the assay plate by a pin tool station. The fluorescence intensity in the plates was measured using FDSS 7000EX kinetic plate reader with a filter set of Ex/Em=480/540 for 3 min at 1 sec intervals. Each test compound was measured at 15 concentrations and in triplicates.
SMILES,Potency,activation
C=CC(=O)OCCO,inactive,
c1ccc2c(c1)Nc1ccccc1S2,inactive,
ClCC(Br)CBr (stereo not given),,0.192%
O=C(NC(=O)c1ccccc1Cl)Nc1ccc(OC(F)(F)F)cc1,,-0.0381%
CCCC[n+]1ccccc1,inactive,
CN(C)N,,-0.536%
Nc1nc(N)nc(Cl)n1,,0.141%
O=S(=O)(Cl)Cl,,-0.504%
O=[N+]([O-])O[C@H]1CO[C@H]2[C@@H]1OC[C@H]2O[N+](=O)[O-],,-0.144% [at 26.5 µM]
O=Cc1ccco1,inactive,
O=NN1CCOCC1,inactive,
CCC(C)Cl (stereo not given),,0.415%
[N-]=[N+]=CC(=O)OC[C@H](N)C(=O)O,inactive,
c1ccc2c(c1)-c1cccc3cccc-2c13,inactive,
Cc1ncc(CNC(=O)N(CCCl)N=O)c(N)n1,,1.2% [at 26.5 µM]
CC(C)(C)C(=O)C(Cl)Cl,,-0.16%
CCCCCc1cc(O)cc(O)c1,inactive,
Cc1ccc(C(=O)Cl)cc1,,-0.0687%
c1ccc(N=NNc2ccccc2)cc1,inactive,
C[C@]12CCC(=O)C=C1CC[C@@H]1[C@@H]2CC[C@@]2(C)[C@H]1CC[C@]2(C)O,inactive,

SMILES,Potency,activation
COc1nc(C)nc(NC(=O)NS(=O)(=O)c2ccccc2Cl)n1,,0.637%
CCCCCCn1cc[n+](C)c1,inactive,
CCCCCCCCCCBr,,0.0163%
COC(=O)c1ccccc1CS(=O)(=O)NC(=O)Nc1nc(OC)cc(OC)n1,,0.654%
c1ccc2c(c1)Oc1ccccc1O2,inactive,
O=C/C=C/c1ccccc1,inactive,
CC1(C)Cc2cccc(O)c2O1,inactive,
O=C(Nc1ccc(Br)cc1)c1cc(Br)cc(Br)c1O,inactive,
C=CCCC#N,,-1.38%
CCC(CC)Nc1c([N+](=O)[O-])cc(C)c(C)c1[N+](=O)[O-],inactive,
CCN(CC)CCN1C(=O)CN=C(c2ccccc2F)c2cc(Cl)ccc21,,0.184% [at 26.5 µM]
C=CC1(C)OC(=O)N(c2cc(Cl)cc(Cl)c2)C1=O (stereo not given),inactive,
ClCCN1CCCC1,,-0.629% [at 26.5 µM]
CC(C#N)CCC#N (stereo not given),inactive,
CC(=O)O,inactive,
CC(C)(c1ccccc1)c1ccc(O)c(C(C)(C)c2ccccc2)c1,inactive,
CCCCCCCCCCCCCC[P+](CCCCCC)(CCCCCC)CCCCCC,inactive,
Cc1nn(-c2cc(NS(C)(=O)=O)c(Cl)cc2Cl)c(=O)n1C(F)F,,0.0461%
CCCCC#N,,0.194%
O=[N+]([O-])c1cccc2ccccc12,inactive,
